Results taken from the supplement of paper PMC11417369.
Whole data set: some 25,000 sequences, median “ln(normalized median fluorescence intensity)” near 9.7, cut for the highest 2% near 11. The entries come from a sample that favours the highest values as a whole.

System: PfAP2-HC AP2 domain (GST-tagged)
Assay: gcPBM binding intensity (ln(normalized median fluorescence intensity)); higher = stronger DNA binding
Procedure, shortened: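 Binding intensity values are the highest Masliner-normalised natural-log median intensity among replicate spots of either probe orientation. The binding step lasted 1 h in 1× PBS with 1% milk, 0.2 mg/ml BSA, 0.5% salmon testes DNA and 0.03% Triton X-100, using GST-tagged P. falciparum DNA-binding domains expressed in E. coli on an Agilent 4 × 180k array of primer-extended double-stranded 36-bp intergenic genomic probes plus negative controls. Alexa488 anti-GST antibody and a 488 nm scan detected bound protein.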

Sequence	gcPBM binding intensity (ln)
ATAATCCTTAGACACACACACACACGAATAAATAAA [CACACA_site6364]	11.3
ACGTTAAAAACAAGTTGTACACAATAAATTATTCTT [XGTACX_site6321]	9.75
ATATATATATAATAAACACACACATATACATATATG [CACACA_site9145]	10.5
CAAAGATATATAAACACACAAATATAACATATATAC [CACACA_site7395]	9.99
TAATACTTAGAGAAAAGTACGTATGAACTTATGTAA [XGTACX_site5504]	9.59
CACACGCACGGACACACACACATATAAAATCTATAT [CACACA_site6428]	11.1
TACCTATACAGACACACACACACACGCCCACAAAAA [CACACA_site6375]	11.1
TGTTTTTTATTTAATTGTACGAATTAAAAAAAATAA [XGTACX_site3009]	9.1
AAGGAATAATATAAAACACACACATAAATATAAATA [CACACA_site9115]	11.4
AAAAAAAACGGACACACACACATACCCATACATACA [CACACA_site5574]	10.5
TTTTTAATTAACTTTGTAAACTTATATATATATATA [TGCATGCA_negctrl_site311]	9.6
AATGAACTCACGAGCACACACACACCGATATATATA [CACACA_site4710]	11
TTGTTAGAGTATATTGAAAGGATAACCTTTTTTTAT [XGTACX_negctrl_site122]	9.43
AAAGGATACAGACACACACACACATATATATATATA [CACACA_site906]	10.8
ATACATTTTTGTAAAAGTACATATACATGCCCCCTT [XGTACX_site1367]	9.72
TATACATACACATACACACATACACCCATACACATA [CACACA_site1746]	10.6
TATACATACATACATACACACACACCGATATATACA [CACACA_site8184]	10.8
AATATAAACACAAACACACACATATATATATATATA [CACACA_site4307]	10.1
ATAAATATAACATATTGTACCCTTAAAAAGGAACAA [XGTACX_site352]	9.5
TCATATATTCAAAAATTTAAAGTTAATAAAACTTGA [CACACA_negctrl_site1546]	9.06
AAAAAGGAGAAACACACACACACACCCATATATATA [CACACA_site905]	10.7
TTTATTAAACTTGACACACACACACCCACATATATA [CACACA_site760]	10.2
TTGGGGTATCTTCCTATGCACACTTGTTATGTACTA [CACACA_site831]	9.85
ACCTATTTCAAACACACACACACACCCACAAACATA [CACACA_site977]	10.9

Sequence	gcPBM binding intensity (ln)
AAAACAAATATATTAACACACAAACATATAAACAAA [CACACA_site6052]	10.4
TAAAATATAAGACACACACACATATATTTATATATC [CACACA_site6248]	10.5
ATATATATATTCCACACACACACAAAAAAAAAAAAA [CACACA_site3648]	10.6
AACGAACACTATTACACACATACATACATATGTATG [CACACA_site1859]	10.1
TTTATTTATTAATACACACACACACGCCCACAAAAT [CACACA_site6253]	10.5
AAAAACCATGGGCACACACACATAATATATAATATA [CACACA_site1425]	10.4
ACATTCACAAAATTTTGTACACATATATATATATAT [XGTACX_site3518]	9.96
TATTATTTTTCATATGCATGCAAAAATAAAAAAATA [TGCATGCA_site350]	9.31
AAAATACATAAACACACACACACACCGATATATATA [CACACA_site9186]	11.6
TTGTTTATTTGTAAAGCTAACAAGAAATGTGAATAT [CACACA_negctrl_site931]	9.51
TATATATACATATACACACACACACCGATATATATA [CACACA_site8706]	10.5
GTAATGAAACATTGCACACATATAATAATATAATAT [CACACA_site1422]	9.84
ATCAAGCACGAACACACACACACACGCACGCCCACA [CACACA_site6308]	11.4
TACATACATACATACACACACACATCTATATTTATA [CACACA_site6171]	10.6
ATGATTATACAAAATATACACACGTGGACACAAATA [CACACA_site8304]	10.3
AAATAGCCAAAAATCATGCACACCTAAAAAAAAAAA [CACACA_site2572]	9.77
AATAAACATAAATAAAAATTATAAAATATATATATG [CACACA_negctrl_site1709]	9.75
AACTTGTATTTATACACACACACACTAGCTTTTTTT [CACACA_site5132]	10.4
GAATACACCACGCACACACACTTGAGAAAAAATAAA [CACACA_site7747]	10.3
ATAGTATACAGACACACACACACACCGATATATATA [CACACA_site8511]	10.7
AAATAATTTACTTAATGTACATATATATATATATAT [XGTACX_site8594]	9.78
TTATATATATATGTATGTACTTATAACTTTTATTAG [XGTACX_site3190]	9.6
TATATATATATATATTGTACTATATAGTATCTTTTT [XGTACX_site1646]	9.78
ATACAACAAAAATAAGCACACACAAATATACATACA [CACACA_site9201]	10.8

Sequence	gcPBM binding intensity (ln)
CACGCGCCCGGACACACACACACACCCATATATATA [CACACA_site5251]	11.3
CACACCCACCAACACACACACAAAAAAAAAAAGAAA [CACACA_site500]	10.4
ATATAGTAAAATTATACACACATGAATTTTCCCATA [CACACA_site3113]	9.81
TAATAATACCCAAGCACACACACACCCATATATATA [CACACA_site4831]	10.6
ATATATGGGTAGTATACACACTGTATATTTAGGAAT [CACACA_site7357]	9.91
CGCACTAAAAAACACACACACACACCCATATATATA [CACACA_site4152]	11
TAATTTTTATTCAGTTCACACACGCTTTAATATTAT [CACACA_site9147]	9.94
ACATCAAGCGGACACACACACACACCGACAGACACA [CACACA_site4361]	10.9
CATACACATAGACACACACACATATATACCTATATA [CACACA_site6644]	10.8
TATCATTTGGTCTTTTACTTTTTCTGTTTTTTTTTT [CACACA_negctrl_site976]	9.91
TAAACACCCATATAAACACACATACATACATACATA [CACACA_site5383]	10.4
AAAAAAAAAACACGCGCACACACACCCACCCACCCA [CACACA_site8689]	10.9
TTATTTTTTAGTAGTACACACTTTTTGTACCTTTTA [CACACA_site4503]	9.87
AATGATCATAAATACACACACACAAAAAAAAAAAAA [CACACA_site6072]	10.3
CAAAAGAAGGTAAACACACACACACGCATACAAAAA [CACACA_site7724]	10.4
ATTTTTTTTTTTTTTTTTTTTTTTTGGAGAAAGAGA [CACACA_negctrl_site1119]	8.98
TTTATTTATATAATTACACACATATATACACAAATG [CACACA_site8903]	9.79
ATTAGTATTAGATGATGTACATTTATATTGAAATAT [XGTACX_site8537]	9.63
AAAAAACAGACATACACACACACACGGATATTTATA [CACACA_site7570]	11.4
ATATATTTTTAGCACAGTACAATATAATTAAATATA [XGTACX_site6779]	9.62
CACAGATAAATTAACACACACACACCCATATATATA [CACACA_site3960]	10.5
TTATATGTATATATAGTGCAGAACAAAAGATTATAT [GTGCAC_site9599]	9.7
TAATTTTTTTTTTTTTTTCATTCTTTTCCTTTGATT [CACACA_negctrl_site1365]	9.22
CTGCGTTTAATATGCGTGCACCTTGGTTTTATATCT [GTGCAC_site9525]	9.83

Sequence	gcPBM binding intensity (ln)
ACATAAATATATGACACACACACATATTATATATAT [CACACA_site3065]	11.1
TTTCAAAAAAATAATGTGCACATTAGAAAATAAATA [GTGCAC_site9416]	9.78
CCAATTCAAATATGCACACAAATTTGAAAACGATTA [CACACA_site3607]	9.71
CAAAAAATGAAACACACACACACACCCATAAATAAA [CACACA_site1231]	10.8
AATATATAGAGAGATATGCACACTGTATGAATGCAC [CACACA_site2677]	9.78
TTATAATTATATACATGTACATATAATACATATATA [XGTACX_site8904]	9.46
CGCACAGACGGACACACACACACATATATATATATA [CACACA_site5249]	11.1
TGTACGTTTTTTAACACACACACAAAAAAAAAAAAA [CACACA_site6006]	9.84
AAAAAAAAAAAACATACACACATACATACAGATATA [CACACA_site4681]	10.1
TATAAATACATCCTATACTTCTCTTTTACAGTTTTA [CACACA_negctrl_site1283]	9.62
TTATTTTACTTTTATGCAACTAAAAATATTGCTATA [XGTACX_negctrl_site277]	9.6
ATTTGGCATAAACACACACACACACCCACCCACATA [CACACA_site8096]	10.9
TAGTATCAATCTTATACATGCATAAAATAATTATAA [TGCATGCA_site1052]	9.53
ATGTATGGAAATTTTACACACAAGAGTAGTTTAAAA [CACACA_site1710]	9.9
ATAGTATAACAGCAATGTACACATATTTGTGTATAT [XGTACX_site7899]	10
TAAATATATATATGGTGTACCATTTTGGGTTAATAT [XGTACX_site2706]	9.54
TATATATATAAATACACACACACACCGATATATATA [CACACA_site5408]	10.5
AATAAATTGAAACACACACACACATATATATATATA [CACACA_site848]	11.2
AATATATATAAATAAACACACACAAATATAATAAAA [CACACA_site9176]	10.8
AGTATACACAAACACACACACACAAAAAAAAAAAAA [CACACA_site8036]	10.7
AAAGGTAAATGTAAATAAATAAATAATAAATATATA [GTGCAC_negctrl_site681]	9.77
ATGTAACATAGGAAATGTACATATAAATATAATTTA [XGTACX_site6452]	9.77
